Reference: PubChem BioAssay AID1745848 (National Center for Advancing Translational Sciences (NCATS), 2022)
Hit rate of the full screen: of about 2,100 compounds, about 940 (45%) were called active. Inconclusive results (about 48%) are left out. So high a share suggests a set chosen from earlier hits. This is one part of the list. Values without a mark were called inactive. Calls follow the shape of the dose curve; as a rule, active = well fitted inhibition curve with a large enough effect; inconclusive = small, poorly fitted or top-dose-only effect; inactive = no such curve, though single readings can be large or run the other way.

Test: Confirmatory qHTS for Inhibitors of ATXN expression; also: nearly all actives have a fitted effect of over 65% in size;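 as to activity change, negative = inhibition: 0% = DMSO vehicle wells and -100% = medium-only wells without cells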
Settings: ATXN2-luciferase reporter cells, luminescence, 24 h; series mostly up to 11.5 µM; activity change, negative = inhibition: at the top concentration
Description: PI: Daniel Scoles Ph.D. University of Utah School of Medicine, Salt Lake City, Utah MLPCN Grant: NS073009 Spinocerebellar ataxia type 2 (SCA2) is a multisystem neurodegenerative disease caused by a dominantly acting mutation leading to expansion of a polyQ domain in the ataxin-2 protein (ATXN2). SCA2 patients develop progressive ataxia and later lose function in other neuronal systems. Prominent parkinsonian signs develop in some patients. Like many neurodegenerative disorders, no symptomatic or disease-modifying treatments are known. The primary objective of the proposed research is to identify compounds inhibiting ATXN2 expression and to test them for efficacy in SCA2 mouse models. We have developed a cell-based assay paired with an in vivo mouse model using identical luciferase expression constructs. This approach takes advantage of an ATXN2-luciferase transgene, with the luciferase gene flanked by the upstream and downstream portions of the ATXN2 gene. Here we describe a 5-7 dose quantitative high thoroughput screen (qHTS) for compounds lowering ATXN2 expression. We screened the NIH Molecular Libraries Small Molecule Repository (MLSMR) and NCGC's mechanistically annotated (MIPE) and drug repurposing (NPC) collections of compounds for lowering expression of an ATXN2-luciferase reporter in HEK-293 cells. The assay is a multiplexed cell viability assay to ensure target reduction in the absence of cytotoxicity. Secondary qHTS assays included a CMV-luciferase reporter expressed in HEK-293 cells as well as a biochemical assay using recombinant luciferase to detect inhibitors of the reporter enzyme. Compounds that inhibit ATXN2 expression but is not cytotoxic were selected for confirmatory and secondary screens.
PROTOCOL TABLE (as described by Inglese J, Shamu CE and Guy RK. 2007) SEQUENCE No. (e.g., 1, 2, 3, etc.); PARAMETER (e.g., Cells, Incubation, Reagent, etc.); VALUE; DESCRIPTION. 1; Cells; 4 uL; white, solid bottom, 1536-well Greiner assay plate. 2; Incubation; 2 hr; 37 degree C in 5% humidified CO2. 3; Compounds; 23 nL; Kalypsis pintool (Wako USA) equipped with a 1536-well pin head. 4; Incubation; 24 hr; 37 degree C in 5% humidified CO2. 5; Reagent; 1 uL; Gly-Phe-7-Amino-4-trifluoromethylcoumarin. 6; Incubation; 30 min; 37 degree C in 5% humidified CO2. 7; Detection; Fluorescence; ViewLux plate reader (PerkinElmer). 8; Reagent; 3 uL; SteadyGlo luciferase solution (Promega). 9; Incubation; 5 min; room temperature. 10; Detection; Luminescence; ViewLux plate reader (PerkinElmer). NOTES (numbers refer to Sequence numbers above) 1. […] expressing ATXN2-luciferase reporter were suspended in phenol-red free DMEM and dispensed in assay plates using a Multidrop Combi dispenser (Thermo Fisher Scientific). Wells containing medium only were plated on each plate, and values were used to normalize (100% inhibition) in the luciferase and CellTiter-Fluor assays. 2. Assay plates were incubated. Evaporation was prevented by covering assay plates with metal lids containing holes to allow gas diffusion. 3. Compounds were added in a dose response manner with the final concentrations of 57, 11.4, 2.28, 0.46, 0.091, 0.018, 0.0037 uM. Vehicle-only plates, with DMSO being pin-transferred to columns 5-48, were inserted uniformly at the beginning and the end of each library to monitor and record any shifts in assay performance. 5. 125 uM Gly-Phe-7-Amino-4-trifluoromethylcoumarin (MP Biomedicals) working concentration was used at a final concentration of 25 uM. 7. To assess cell viability; the assay plates were read using the ViewLux high-throughput CCD imager (PerkinElmer), wherein single end-point fluorescence measurement was acquired (excitation 405/10; emission 540/25 nm). 8. Detection reagent SteadyGlo Luciferase (Promega) was added to the assay plate. 10. Luminescence is then measured on the ViewLux imager equipped with a clear emission filter using a 2 sec exposure. […]
Potency is read from the fitted curve at half-maximal effect.

Compound | Potency | activity change, negative = inhibition
CC(C)C(=O)NC(c1cccc([N+](=O)[O-])c1)c1ccc2cccnc2c1O (stereo not given) | 2.24 µM (active) | –
Cc1nc(-c2ccc(C(F)(F)F)cc2)sc1C(=O)NN | 14.1 µM (active) | –
O=C(CSc1ccc2ccccc2n1)N/N=C/c1ccccc1O | 14.1 µM (active) | –
OC(c1ccc(Cl)cc1)c1ncc(-c2cccc(C(F)(F)F)c2)[nH]1 (stereo not given) | – | -16.3%
Cc1ccc2nc(-c3ccccn3)c(NC3CCCC3)n2c1 | – | -29.6%
O=C1/C(=C/c2ccncc2)CCC/C1=C\c1ccncc1 | 5.62 µM (active) | –
Cn1nnnc1Sc1ncnc2scc(-c3ccc[nH]3)c12 | 28.2 µM (active) | –
CC(=O)Oc1ccc(N(C(C)=O)S(=O)(=O)c2ccc(C)cc2C)c2ccccc12 | 31.6 µM (active) | –
CCOc1ccc(S(=O)(=O)NCCC(=O)N2CC=C(c3ccccc3)CC2)cc1 | 12.6 µM (active) | –
Cc1cc(N/N=C/c2ccccc2[N+](=O)[O-])nc(-n2nc(C)cc2C)n1 | 3.16 µM (active) | –
COc1ccc(CC(=O)N/N=C(\C)c2ccccn2)cc1 | 11.2 µM (active) | –
O=C(N/N=C/c1cc(Cl)ccc1O)c1ccccc1Br | 3.98 µM (active) | –
C/C(=N\NC(=O)C1CCCN(S(=O)(=O)c2ccccc2)C1)c1ccccn1 (stereo not given) | 0.794 µM (active) | –
Oc1c(C(Nc2ccccn2)c2ccccn2)ccc2cccnc12 (stereo not given) | 3.16 µM (active) | –
Cc1ccc2c(c1)C1CN(C)CCC1N2C(=S)NC(=O)c1ccc(Br)cc1 (stereo not given) | – | -21.5%
O=[N+]([O-])c1ccc(O)c(/C=N\N=C2c3ccccc3-c3ccccc32)c1 | 3.98 µM (active) | –
C=CCc1cccc(/C=N/NC(=O)CCC(=O)Nc2ccc(F)cc2)c1O | 3.55 µM (active) | –
Cn1c(SCC(=O)N/N=C/c2ccc([N+](=O)[O-])s2)nnc1-c1ccccc1 | 17.8 µM (active) | –
NC(c1ccccc1)c1csc(NC(=O)Nc2ccccc2Oc2ccccc2)n1 (stereo not given) | 3.16 µM (active) | –
Cc1ccc(-c2cc(C(=O)NCCCN3CCOCC3)no2)cc1 | 7.94 µM (active) | –
COc1cccc(NC(=O)/C=C/c2ccc(S(=O)(=O)N3CCOCC3)cc2)c1 | – | -14.6% [at 57.5 µM]
CCC(O)(CC)C(=O)N/N=C/c1cc(Br)cc(Br)c1O | 17.8 µM (active) | –
COc1cc(/C=C/CN2CCC(C(=O)NC(c3ccc(F)cc3)c3ccc4ccccc4n3)CC2)ccc1OC(C)=O (stereo not given) | 17.8 µM (active) | –

Compound | Potency | activity change, negative = inhibition
Cc1ccc(SCCC(=O)N/N=C/c2ccccc2O)cc1 | 3.55 µM (active) | –
CCC1=C(CC2NCCc3ccccc32)CC2c3cc(OC)c(OC)cc3CCN2C1 (stereo not given) | 8.91 µM (active) | –
FC(F)(F)c1nc(-c2cccs2)ncc1-c1nnnn1-c1ccc(Cl)cc1 | 20 µM (active) | –
CCN1C(=O)C(CC(=O)Nc2ccc(OC)cc2)N(CCc2ccc(F)cc2)C1=S (stereo not given) | 2.82 µM (active) | –
CCOC(=O)c1c(NC(=O)C(Sc2ccccc2)c2ccccc2)sc(C(=O)N(C)C)c1C (stereo not given) | 25.1 µM (active) | –
COc1cccc(C(=O)Nc2nc(-c3ccc(S(=O)(=O)N4CCOCC4)cc3)cs2)c1 | 1.58 µM (active) | –
CCCN(CCC)S(=O)(=O)c1ccc(C(=O)Nc2nnc(-c3cc(OC)cc(OC)c3)o2)cc1 | 1.58 µM (active) | –
Cc1cc(C)c(S(=O)(=O)/N=C2\C=C(Nc3ccc(C(=O)O)cc3)C(=O)c3ccccc32)c(C)c1 | 1.78 µM (active) | –
COc1cccc(/C=N/n2c(N)c(S(=O)(=O)c3cccs3)c3nc4ccccc4nc32)c1OC | 14.1 µM (active) | –
CNC(=O)c1sc(N2N=C3/C(=C/c4ccccc4)CCCC3C2c2ccccc2)nc1C (stereo not given) | 12.6 µM (active) | –
Cc1ccc(S(=O)(=O)NCC(=O)N/N=C/c2ccccc2O)cc1 | 3.16 µM (active) | –
Cc1ccc(Cc2cnc(N3C(=N)SC(C)C3=O)s2)cc1 (stereo not given) | – | -5.04%
O=C(NN=Cc1c(O)ccc2ccccc12)c1ccc2c(c1)OCO2 | 2 µM (active) | –
O=C(Nc1ccc(N2CCN(C(=O)c3ccccc3)CC2)c(Cl)c1)c1ccc(Br)o1 | 2.51 µM (active) | –
CC(C)CC(N)c1csc(NC(=O)Nc2ccccc2C(C)(C)C)n1 (stereo not given) | 3.16 µM (active) | –
CC(C)COc1cccc(C(=O)N(CC(=O)Nc2ccccc2C(F)(F)F)Cc2ccco2)c1 | 3.16 µM (active) | –
COc1cccc(/C=N/NC(=O)CSc2ccccc2C)c1O | 12.6 µM (active) | –
Cc1cc[n+](C(C)C(=O)c2ccc(-c3ccccc3)cc2)cc1 (stereo not given) | 14.1 µM (active) | –
Fc1ccc2[nH]c3c(NCc4ccccc4)ncnc3c2c1 | 1.12 µM (active) | –
COc1ccc2nc(C)cc(NCc3ccc(F)cc3)c2c1 | 3.98 µM (active) | –
Cc1ccc(/C=C2/SC(=S)N(CCCC(=O)Nc3cc([N+](=O)[O-])ccc3O)C2=O)cc1 | 31.6 µM (active) | –
C[C@@H]1ON(C)[C@H]2C[C@H]3c4[nH]c5ccc(-c6ccc7c(c6)OCO7)cc5c4CCN3C(=O)[C@@H]12 | 15.8 µM (active) | –
